In all, about 68,000 sequences were measured (“fluorescence intensity (a.u.)”: median about 9,100, highest 2% from about 16,000 on). The sample holds the highest values, similar sequences and a random draw of the others, so the mix is not that of the screen.

This assay deals with OsWRKY34 (Oryza sativa, UniProt Q0JBA9 1-250). The experiment in a line: protein-binding microarray (RPBM); PBS, 2% BSA, 51.3 ng/ul salmon testes DNA, 50 uM zinc acetate, 200 nM TF, 25 C, 1 h; high values mean tight binding. The note with it: protein: recombinant; tags: N-terminal polyhistidine and DsRed monomer fusion (pET32a); label: CyDye5-dUTP incorporated in the synthesized complementary strand; 3' TTTTT single-stranded linker to array surface; dsDNA, one strand shown. The procedure, abridged: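 Binding signal is reported as fluorescence intensity per feature (arbitrary units) from an Axon 4000B scanner. Incubation used 200 nM of each Ni–NTA-purified, N-terminally polyhistidine- and DsRed-fused transcription factor from E. coli BL21-CodonPlus on a double-stranded custom Agilent array for 1 h at 25 °C, with 50 µM zinc acetate in the buffer, followed by washing.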
OsWRKY34, sequence (Q0JBA9 entry or part of it): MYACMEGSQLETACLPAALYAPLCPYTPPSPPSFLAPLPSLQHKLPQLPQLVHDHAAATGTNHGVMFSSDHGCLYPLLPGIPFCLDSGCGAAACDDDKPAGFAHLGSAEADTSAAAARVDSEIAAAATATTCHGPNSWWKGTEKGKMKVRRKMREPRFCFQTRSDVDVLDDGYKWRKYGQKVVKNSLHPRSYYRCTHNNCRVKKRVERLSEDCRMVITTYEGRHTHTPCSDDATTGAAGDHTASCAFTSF
With “TTATGGGTATGTCACCAGGGGTTTAATCTTTCATTTTCAACGGAGTCACCTAGTGCAG”, the binding signal was 12300 fluorescence intensity (a.u.). The same measure for “CCAATTTCTCTCTCCACATCTCTCTGTGTTTCTTTTATTTCGGAGTCACCTAGTGCAG”: 9680 fluorescence intensity (a.u.); for “CTTTCTTTCTTTCTTTCTTCTTTTTTTTCTTTTTTTTTTGCGGAGTCACCTAGTGCAG”: 8640 fluorescence intensity (a.u.). With “GATAGTGTCCCACGCATGCGTCCACGAGTCCTCGACGCAACGGAGTCACCTAGTGCAG”, the binding signal is 9120 fluorescence intensity (a.u.). With “TCTGCGAGGAAGAACCCATTCAGATTACGCTGCATTTTTTCGGAGTCACCTAGTGCAG”, the binding signal is 8660 fluorescence intensity (a.u.). On to “GCTTACTGGTTATGGTTGGTAGGGTTGGACGTGTAACAGACGGAGTCACCTAGTGCAG”, for which the binding signal is 20900 fluorescence intensity (a.u.). On to “GGTCTCAGGTTGTCACTTTTCTATCCAGATTTATCGTAGTCGGAGTCACCTAGTGCAG”, for which the binding signal is 8110 fluorescence intensity (a.u.).

Regarding “TCTCGTGTTCCTCTTCACTACCACTTCTAGAAGCTTCCTCCGGAGTCACCTAGTGCAG”, the binding signal is 8020 fluorescence intensity (a.u.). The result for “GGTTTGGTGGCGGAAAAGGTGGAGGCCTAGGTGGTGGTGGCGGAGTCACCTAGTGCAG” reads 8660 fluorescence intensity (a.u.). With “CACATGTCATTGTCACACACACGCGCGCCCCATTGGACATCGGAGTCACCTAGTGCAG”, the binding signal was 9860 fluorescence intensity (a.u.). With “TTGGTTGGTTGGTTATACAAAGACGCTACGAGTCCGGGAACGGAGTCACCTAGTGCAG”, the binding signal is 12400 fluorescence intensity (a.u.). With “TACCAACATTGTAGCAACAGATTCATCTCTCTTTTTTTTTCGGAGTCACCTAGTGCAG”, the binding signal was 18100 fluorescence intensity (a.u.).

On to “CCACAGTTAATTCCACACATACATGCACGCGTCTATATATCGGAGTCACCTAGTGCAG”, for which the binding signal was 11200 fluorescence intensity (a.u.). Consider “ATCCGTCCGTTTCGTTCCGTACGAACCGCCGGCGTTCAAACGGAGTCACCTAGTGCAG”, for which the binding signal is 8580 fluorescence intensity (a.u.). The same measure for “GATGTTCCTGGCCGTGATCGAGCTCCTGCGTTCTTGCTTACGGAGTCACCTAGTGCAG”: 10400 fluorescence intensity (a.u.). “CACAATAGACCACCCGAAACCACATCTTCAACACTTCAATCGGAGTCACCTAGTGCAG”: the binding signal was 8530 fluorescence intensity (a.u.). On to “GGGGAGGCGAGGCGGCGAGGTTATAAAAACGGTGGGGTGGCGGAGTCACCTAGTGCAG”, for which the binding signal was 12200 fluorescence intensity (a.u.). The same measure for “ACTTTATTGTTTTTCTTCTTATTTTATTTCTCTGTTCTTTCGGAGTCACCTAGTGCAG”: 10300 fluorescence intensity (a.u.); for “CCAGTGAATTACATTTTTGCCCGATCCCGTCGCGAACTCCCGGAGTCACCTAGTGCAG”: 8750 fluorescence intensity (a.u.); for “CTCACCGCGCCGCTCACCTCCTCAAGACCACCACCCACCACGGAGTCACCTAGTGCAG”: 9730 fluorescence intensity (a.u.). On to “GTTGGGTGGGTTTCCCGTCTCCTTCCGATTGCTGAGTAGCCGGAGTCACCTAGTGCAG”, for which the binding signal is 19100 fluorescence intensity (a.u.). As to “GCTGCTGCTGCCGCCCGGCCGCCACCCGTGACCCGCGCCACGGAGTCACCTAGTGCAG”, the binding signal was 8860 fluorescence intensity (a.u.). Take “GGGGAGGTTGCTGCTGCTGCTGGGCGGGTGGGCGGAGGGGCGGAGTCACCTAGTGCAG”: the binding signal was 28100 fluorescence intensity (a.u.). In the case of “AATGGGTGTTTTTTTAGTTGTTGTGTGTGTTTGGACGATTCGGAGTCACCTAGTGCAG”, the binding signal was 10400 fluorescence intensity (a.u.).

Take “AGCAGTTAACCCACCGTACAACAAAATCAATCAGTTTCTTCGGAGTCACCTAGTGCAG”: the binding signal is 8270 fluorescence intensity (a.u.). Turning to “ACTTCACCGGTTTCCGGCGTCCGGCGCGGCGCCTGCAGAACGGAGTCACCTAGTGCAG”, the binding signal was 9530 fluorescence intensity (a.u.). As for “CTAATTGTTTTTTTAAATAGTGTTTTGTTTTATTGAAAACCGGAGTCACCTAGTGCAG”, the binding signal was 9040 fluorescence intensity (a.u.). With “ACTCCATCAATTTTTCATTATGTCTGTGTTTGTCCTGACTCGGAGTCACCTAGTGCAG”, the binding signal is 14900 fluorescence intensity (a.u.).

With “ATTGAGATAGAGGGAGTGGTTGGGATGGTGAAGTTGCTATCGGAGTCACCTAGTGCAG”, the binding signal is 9450 fluorescence intensity (a.u.). The same measure for “GTTAACTTTTTAGCACATGTTTGACCGTTCGTCTTATTCACGGAGTCACCTAGTGCAG”: 12600 fluorescence intensity (a.u.); for “GTGGGTCCACTTGCTACACATACCACCCCACTTAAACTTTCGGAGTCACCTAGTGCAG”: 8640 fluorescence intensity (a.u.). Regarding “TCGTTGACTTTCTTGCCGTCTCGCCGCCGCCGCCGCCATGCGGAGTCACCTAGTGCAG”, the binding signal was 23600 fluorescence intensity (a.u.). With “GTCTCAAAAACTCATTCTCCACACGTAATGGATACTTTTGCGGAGTCACCTAGTGCAG”, the binding signal was 8800 fluorescence intensity (a.u.). As for “GCCATCCACTTGTGCTGCCAATTTGCTCAATCCCGACAAGCGGAGTCACCTAGTGCAG”, the binding signal was 8220 fluorescence intensity (a.u.).

Turning to “AAGCTAGTCAAACCGTTGACTACCACTGTCTTTGTTGCGCCGGAGTCACCTAGTGCAG”, the binding signal was 16800 fluorescence intensity (a.u.). In the case of “GACTAATAGCTTCAGTTTTGCATGCGATGGCCACTCAAATCGGAGTCACCTAGTGCAG”, the binding signal is 10100 fluorescence intensity (a.u.). Regarding “TCGGCGGCGAGGTGGTGGCGGTGGCGGTGGTGGGAGTAGTCGGAGTCACCTAGTGCAG”, the binding signal was 15200 fluorescence intensity (a.u.). For the sequence “TTTCATGTTCGTGAAAATTATACATTTTATATGCGCCTTTCGGAGTCACCTAGTGCAG”, the binding signal is 8720 fluorescence intensity (a.u.). For “CTCGTTTGATCTCTCAGTTGGGAGCATTATTTCTGCGCATCGGAGTCACCTAGTGCAG”, the binding signal is 10800 fluorescence intensity (a.u.).

On to “CACGTACGCCGCCGTGTCTCATCACGAGCTCGATCGTTTCCGGAGTCACCTAGTGCAG”, for which the binding signal was 8240 fluorescence intensity (a.u.). The same measure for “GCTGTTCCATGCTCCACAACCCCGGGTCATTGACCCAATCCGGAGTCACCTAGTGCAG”: 16700 fluorescence intensity (a.u.); for “TCTTCGCAACTCCAAACTTCCCGAGCATCTTATCTTTGCACGGAGTCACCTAGTGCAG”: 8990 fluorescence intensity (a.u.); for “CTTTTCTTTTCAATTTTTTGAGCGTTGACCATACTTAAATCGGAGTCACCTAGTGCAG”: 14800 fluorescence intensity (a.u.). Consider “AATCTCGTTCCTTGCTGTTGTGACTAGTATCGTTGCCTACCGGAGTCACCTAGTGCAG”, for which the binding signal was 10500 fluorescence intensity (a.u.).

With “TTTCCGCCGCGGCGAGGAGGAGGAGGAGGAGGAGGGGCGACGGAGTCACCTAGTGCAG”, the binding signal is 9980 fluorescence intensity (a.u.). With “GGATACTGCACAGCCCTTGATCACAATACAGTGCATTTCTCGGAGTCACCTAGTGCAG”, the binding signal was 9450 fluorescence intensity (a.u.).

With “GCGGCCAGGCCACCTCCAGCTCTTTTCACTCCTGGCTAACCGGAGTCACCTAGTGCAG”, the binding signal is 9500 fluorescence intensity (a.u.). Turning to “GGGAGGGGTGGCTCGGCGGCGGTGCGGGGTGGCGGTGCTCCGGAGTCACCTAGTGCAG”, the binding signal was 18700 fluorescence intensity (a.u.). On to “ACCTTCACTATTTTTTTTGATTTTTTTCTTTTTTTTTTAACGGAGTCACCTAGTGCAG”, for which the binding signal was 12200 fluorescence intensity (a.u.). Turning to “CCATATTTTAATGTATGACGCCATTGACTTTTTGTCCAACCGGAGTCACCTAGTGCAG”, the binding signal is 14500 fluorescence intensity (a.u.). Turning to “TCGAGAGGTGGGGAGGGGAGGGGAGCAGAGGGCGGCATCGCGGAGTCACCTAGTGCAG”, the binding signal is 18600 fluorescence intensity (a.u.). The result for “ACCTGTAAACTACCGTTGGATAAAAAATAAACGTATGAGACGGAGTCACCTAGTGCAG” reads 63600 fluorescence intensity (a.u.); that for “CTCGTCTGTTTTGTTTTCCCCTCCGACTCCGACTCCGATCCGGAGTCACCTAGTGCAG”, 8180 fluorescence intensity (a.u.). “TGATCGAGAGAGGTGTTGTTGGAAGCTTGGTTGGTTGGGGCGGAGTCACCTAGTGCAG”: the binding signal was 9000 fluorescence intensity (a.u.).

The values are drawn from paper PMC7819943, “Rice protein-binding microarrays: a tool to detect cis-acting elements near promoter regions in rice”.
